Rows were chosen to be rich in hits. Some 6.6% of all compounds tested hit in one or more screens of this group.
Beta apoptosis: inhibitors of cytokine-induced beta cell apoptosis, primary screen, luminescence; INS-1E cytokine-induced death, ATP luminescence, 48 h; percent of positive-control rescue, neutral wells zero; protection from apoptosis, % (concentration not given with the values); 0.8% of 300,000 active;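 active means Every replicate reaches about 75%, or at least half do and their mean reaches it too, limit read from the data; inconclusive means At least half of replicates reach the limit but their mean does not; inactive means Under half of replicates reach the limit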;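 further: 0% = cytokine-treated negative control wells and 100% = positive control rescue; higher means more ATP so stronger rescue from cytokine killing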
Mdm2 MdmX PPI: inhibitors of human Mdm2-MdmX association, primary screen, cell-based, luminescence, split luciferase, SaOS-2, uHTS | 3% of 330,000 active | Protein Mdm4 (Homo sapiens) + E3 ubiquitin-protein ligase Mdm2 (Homo sapiens), … | SaOS-2 split-luciferase Mdm2/MdmX complementation | inhibition, % at 8 µM;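 active means inhibition of at least 50% at 8 µM in the primary screen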
Target sequence (O15151 whole entry, looked up): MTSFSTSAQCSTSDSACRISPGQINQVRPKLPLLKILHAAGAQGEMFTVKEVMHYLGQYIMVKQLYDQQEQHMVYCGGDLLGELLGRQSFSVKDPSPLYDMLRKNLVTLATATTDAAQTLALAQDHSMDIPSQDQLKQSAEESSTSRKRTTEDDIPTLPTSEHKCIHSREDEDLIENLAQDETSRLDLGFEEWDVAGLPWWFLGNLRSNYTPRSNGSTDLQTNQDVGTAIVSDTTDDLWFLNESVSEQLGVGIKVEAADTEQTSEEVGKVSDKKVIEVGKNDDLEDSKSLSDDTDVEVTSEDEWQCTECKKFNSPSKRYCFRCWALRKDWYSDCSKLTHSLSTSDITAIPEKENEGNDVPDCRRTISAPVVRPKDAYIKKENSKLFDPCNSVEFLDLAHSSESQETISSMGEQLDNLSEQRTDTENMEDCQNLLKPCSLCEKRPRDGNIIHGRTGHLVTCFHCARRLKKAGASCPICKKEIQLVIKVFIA
Target sequence (Q00987 whole entry, looked up): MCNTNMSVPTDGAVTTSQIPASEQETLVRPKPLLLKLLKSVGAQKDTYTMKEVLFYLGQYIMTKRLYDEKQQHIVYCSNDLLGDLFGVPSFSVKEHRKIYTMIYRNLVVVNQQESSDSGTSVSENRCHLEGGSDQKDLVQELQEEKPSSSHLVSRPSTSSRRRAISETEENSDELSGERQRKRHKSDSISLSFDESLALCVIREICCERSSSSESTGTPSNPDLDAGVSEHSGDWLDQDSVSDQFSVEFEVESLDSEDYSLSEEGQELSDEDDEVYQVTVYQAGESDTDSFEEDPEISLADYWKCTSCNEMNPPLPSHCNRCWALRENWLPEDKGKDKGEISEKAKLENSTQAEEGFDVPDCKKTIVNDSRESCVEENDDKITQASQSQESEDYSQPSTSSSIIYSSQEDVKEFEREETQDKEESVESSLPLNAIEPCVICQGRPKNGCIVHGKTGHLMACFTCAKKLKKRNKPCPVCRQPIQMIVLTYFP
Gli-Sufu block: Gli-Sufu pathway antagonists, primary screen, luciferase luminescence, Sufu-KO-LIGHT cells, uHTS; AID 588413, 2011; Sufu-KO-LIGHT fibroblasts, Gli luciferase reporter luminescence; inhibition, % at 5 µM; 0.74% of 340,000 active;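 active means inhibition above about 55%, limit read from the data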;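 further: 0% = DMSO-treated cells and 100% = wells with medium but no cells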
NR3A LBD binder: binders of NR3A ligand-binding domain, primary screen, biophysical, differential scanning fluorimetry, uHTS; 2.5% of 340,000 active; AID 1259313, 2017; NR3A LBD differential scanning fluorimetry, Tm shift; 0% = protein alone, 100% = glycine-bound protein; Tm shift relative to glycine control, % at 25 µM; Glutamate receptor ionotropic, NMDA 3A (GRIN3A) ligand-binding domain;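 active means melting temperature shift of at least 10% of the positive control shift, at one fixed dose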
CSC inhib: cancer stem cell viability inhibitors, primary screen, luminescence; cancer stem cell-like cells viability; inhibition, % at 7.5 µM; 1.1% of 300,000 active; in the data active means inhibition above about 75%; inconclusive means no clear call, values can overlap the other calls; tested in HMLE shEcad cells
MPTP block: mitochondrial permeability transition pore inhibitors, primary screen, biochemical, isolated mouse mitochondria, absorbance; Ca2+ swelling absorbance, 30 min; 1.4% of 360,000 active; inhibition, % at 10 µM; AID 602449, 2012;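 active means inhibition of 50% or more, scaled per plate between neutral and stimulator controls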;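 further: 0% = DMSO wells given calcium and 100% = 1 mM EGTA wells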
Rh123 counter: fluorescence retest of MPTP screen hits in isolated mitochondria, single concentration | shares compounds with MPTP block | membrane potential, Rhodamine 123 fluorescence | inhibition, % at 10 µM | 78% of 5,000 active | AID 624504, 2012; in the data active means inhibition above about 22%;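 further: 0% = DMSO vehicle and 100% = positive control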
MPTP abs DR: mitochondrial permeability transition pore inhibitors, dose response, biochemical, absorbance, uHTS hits | shares compounds with MPTP block | isolated mitochondria swelling | IC50, µM | 58% of 780 active | AID 651561, 2012; in the data active means IC50 below about 20 µM
MPTP cs DR: fluorescent counter-screen in isolated mitochondria, dose response, counter-screen for MPTP inhibitor project, biochemical, fluorescence, uHTS hits | shares compounds with MPTP block | isolated mitochondria counterscreen, fluorescence read-out | IC50, µM | 49% of 780 active; in the data active means IC50 below about 80 µM
Numbers without * were called inactive.

What do the screens show for `Cc1cccc(C)c1-n1nnnc1C1(C)CCC(=O)N1c1ccc(N2CCOCC2)cc1` (stereo not drawn)?
MPTP block: -1

Results for CC(C)(C)c1ccc(NC(=O)N2CCN(c3ccc([N+](=O)[O-])cn3)CC2)cc1 ?
Beta apoptosis: 17; Mdm2 MdmX PPI: 14; Gli-Sufu block: 3; NR3A LBD binder: -4; CSC inhib: 27; MPTP block: 67*; Rh123 counter: 54*

What do the screens show for `COc1ccccc1N1CCN(C(=O)CSc2ccccc2)CC1`?
Beta apoptosis: -6; Mdm2 MdmX PPI: -28; Gli-Sufu block: -15; NR3A LBD binder: -2; CSC inhib: -1; MPTP block: -1

Results for O=C(CCCCC(=O)Nc1c(I)cc(I)c(C(=O)O)c1I)Nc1c(I)cc(I)c(C(=O)O)c1I ?
Beta apoptosis: -3; Mdm2 MdmX PPI: 7; Gli-Sufu block: 43; NR3A LBD binder: 1; CSC inhib: -5; MPTP block: 1

What do the screens show for `Oc1cc(Nc2ccncc2)cc2cccnc12`?
Beta apoptosis: -2; Mdm2 MdmX PPI: 38; Gli-Sufu block: 1; NR3A LBD binder: 0; MPTP block: -8

Results for CCOC(=O)C1(CCOC)CCN(C/C=C/c2ccccc2OC)CC1 ?
Beta apoptosis: 19; Gli-Sufu block: 1; NR3A LBD binder: 4; CSC inhib: -1; MPTP block: 90*; Rh123 counter: 49*

Results for S=C(NCc1cccnc1)Nc1ccc(Oc2ccc(Cl)cc2)cc1 ?
Beta apoptosis: -1; Mdm2 MdmX PPI: 7; Gli-Sufu block: 2; NR3A LBD binder: 5; CSC inhib: 34; MPTP block: 80*; Rh123 counter: 66*

How did Cc1ccc(NC(=O)Nc2ccc(Cl)cc2)c(Br)c1 do in these assays?
Beta apoptosis: 21; Mdm2 MdmX PPI: -15; Gli-Sufu block: -44; NR3A LBD binder: 35*; CSC inhib: 7; MPTP block: 102*; Rh123 counter: 92*

How did Cc1cc(NC(=O)Nc2cccc(Cl)c2)n(-c2ccccc2)n1 do in these assays?
Beta apoptosis: 3; Mdm2 MdmX PPI: 7; Gli-Sufu block: 3; NR3A LBD binder: -5; CSC inhib: -3; MPTP block: 58*; Rh123 counter: 86*

What do the screens show for `Cn1ccc2c(N3CCCCC3)cc3c(c21)C1CCC3C1` (stereo not drawn)?
MPTP block: 1

What do the screens show for `Cc1cn([C@H]2C[C@H](O)[C@@H](CCC(=O)NCc3ccc(N(C)C)cc3)O2)c(=O)[nH]c1=O`?
MPTP block: -2

Results for O=[N+]([O-])c1ccc(Oc2ccc(S(=O)(=O)Nc3ccccc3)cc2)cc1 ?
Beta apoptosis: 3; Mdm2 MdmX PPI: 9; Gli-Sufu block: 20; NR3A LBD binder: 8; CSC inhib: 25; MPTP block: 69*; Rh123 counter: 85*

How did O=C(Nc1ccccc1N1CCN(C(=O)c2ccc(Cl)cc2)CC1)c1cc2ccccc2o1 do in these assays?
Beta apoptosis: 12; Mdm2 MdmX PPI: 46; Gli-Sufu block: -12; NR3A LBD binder: 4; CSC inhib: 12; MPTP block: 2

Results for CCOc1ccc(-n2c(=S)sc3c(=O)n(-c4ccccc4)c(SCC(=O)O)nc32)cc1 ?
Beta apoptosis: 3; Mdm2 MdmX PPI: -2; Gli-Sufu block: -6; NR3A LBD binder: -1; CSC inhib: -15; MPTP block: 1

How did COc1ccc(NC(=O)Nc2ccc(C)cc2OC(F)F)cc1OC do in these assays?
Beta apoptosis: 5; Mdm2 MdmX PPI: 5; Gli-Sufu block: 3; NR3A LBD binder: -4; CSC inhib: -8; MPTP block: 52*; Rh123 counter: 36*

Results for Cc1ccc2nc(N(CCCN(C)C)C(=O)CCc3ccccc3)sc2c1 ?
Beta apoptosis: 0; Gli-Sufu block: 24; NR3A LBD binder: -1; CSC inhib: 5; MPTP block: 102*; Rh123 counter: -10; MPTP abs DR: 3.7*; MPTP cs DR: >80

What do the screens show for `Cc1cc(NC(=O)C2(C)CCN2C(C)C)c2ccccc2n1` (stereo not drawn)?
MPTP block: 1

How did Nc1nc2ccccc2cc1C(=O)NCc1ccc(Cl)cc1Cl do in these assays?
MPTP block: 67*; Rh123 counter: 97*

Results for CCN1CCN(CCCNC(=O)C2CCN(c3nnc(-n4c(C)ccc4C)s3)CC2)CC1 ?
Beta apoptosis: -18; Mdm2 MdmX PPI: 14; Gli-Sufu block: -8; NR3A LBD binder: 0; MPTP block: 0

Results for CNc1ccccc1C(C)(C)c1cc(C)[nH]n1 ?
Beta apoptosis: -10; Mdm2 MdmX PPI: 5; Gli-Sufu block: -23; NR3A LBD binder: 0; CSC inhib: -6; MPTP block: 1

Results for CCN1C(=O)[C@H]2[C@@H](c3ccc(C)cc3)N3C(=O)N(c4ccc(C(F)(F)F)cc4)C(=O)[C@@]3(CC(C)C)[C@H]2C1=O ?
Beta apoptosis: 5; Mdm2 MdmX PPI: 44; Gli-Sufu block: 3; NR3A LBD binder: -9; CSC inhib: 2; MPTP block: 94*; Rh123 counter: 98*

Results for O=C1CSC(=S)N1/N=C/c1cc(Br)c(O)c(Br)c1 ?
Beta apoptosis: -1; Gli-Sufu block: -12; NR3A LBD binder: 2; CSC inhib: -11; MPTP block: 83*; Rh123 counter: 66*

Screening data: PubChem BioAssay, several laboratories
